This is a sample that favours compounds with a hit; in the whole collection about 1.5% have one here.
MCL1-BIM inh – MCL1-BIM-BH3 interaction inhibition (human); Q07820; GST-MCL1 / FITC-Bim-BH3 fluorescence polarization; inhibition, % at 10.9 µM; 320,000 tested, 0.68% active; AID 2057;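 active means inhibition above the mean inhibition of all tested compounds plus 3 SD, set per campaign, cut at about 40% in these data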;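 further: 0% = DMSO wells and 100% = unlabeled Bim-BH3 peptide control; higher means more loss of mP so more displacement of Bim peptide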
eLon inh – inhibitors of E. coli Lon protease; purified E. coli Lon protease, fluorescence polarization; inhibition, % at 7.94 µM; 360,000 tested, 0.42% active; in the data active means inhibition above about 13%, passing the limit was not always enough;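 further: 0% = enzyme with probe and DMSO and 100% = no enzyme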
GLD-1 TGE inh – GLD-1-TGE RNA interaction inhibition (C. elegans). Q17339. purified GLD-1 + fluorescein TGE RNA, fluorescence polarization. inhibition, % at 5.96 µM. 320,000 tested, 0.44% active;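 active means percent inhibition above a per-plate cutoff, the plate mean of test compounds plus 3 SD, cut at about 30% in these data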;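 further: 0% = DMSO wells with GLD-1 and probe and 100% = wells lacking GLD-1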
Bcl-xL primary – blocks human Bcl-xL binding to Bim BH3 peptide | 320,000 tested, 0.7% active | GST-Bcl-xL / FITC-Bim BH3 peptide fluorescence polarization | inhibition, % at 10.9 µM;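 active means inhibition above the mean of all tested compounds plus 3 SD, cutoff set per campaign, cut at about 30% in these data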;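 further: 0% = DMSO wells and 100% = unlabeled Bim-BH3 peptide competitor; inhibitors lower millipolarization by displacing the labeled peptide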
MEX-5 binding – C. elegans MEX-5 TCR-2 RNA binding activity; Q9XUB2; MEX-5/FITC-TCR2 RNA binding, fluorescence polarization; active compounds read low; activity score (negative = inhibition of binding), % at 10 µM; 300,000 tested, 0.38% active; AID 1832;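 active means inhibition past about -25% in most replicates, and total fluorescence under double the plate's negative control median, limit read from the data; inconclusive means replicates evenly split on the limit, or fluorescence at least double controls; inactive means too little inhibition in most replicates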;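 further: 0% = DMSO and -100% = 5 µM competing unlabeled TCR2 RNA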
Target sequence (Q9XUB2 whole entry, looked up): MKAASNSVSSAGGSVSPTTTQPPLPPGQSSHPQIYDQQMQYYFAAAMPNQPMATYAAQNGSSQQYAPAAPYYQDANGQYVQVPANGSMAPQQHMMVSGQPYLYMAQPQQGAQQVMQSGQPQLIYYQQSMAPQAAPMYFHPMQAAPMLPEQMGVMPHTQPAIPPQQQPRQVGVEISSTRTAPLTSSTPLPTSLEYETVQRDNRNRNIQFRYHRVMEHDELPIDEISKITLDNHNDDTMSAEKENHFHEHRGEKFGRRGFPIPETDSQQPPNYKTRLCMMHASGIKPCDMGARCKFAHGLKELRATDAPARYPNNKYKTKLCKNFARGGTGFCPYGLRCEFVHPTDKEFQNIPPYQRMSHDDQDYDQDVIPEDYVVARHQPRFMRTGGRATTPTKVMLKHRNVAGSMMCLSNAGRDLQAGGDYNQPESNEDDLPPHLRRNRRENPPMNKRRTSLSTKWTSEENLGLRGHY
EBV gp42 block – inhibitors of Epstein-Barr virus glycoprotein 42 | inhibition, % (tested at 21.74 µM) | 220,000 tested, 0.42% active | Fluorescence polarization binding assay, mP read-out | AID 1085; in the data active means inhibition above about 50%
Target sequence (Q1HVG2 whole entry, looked up): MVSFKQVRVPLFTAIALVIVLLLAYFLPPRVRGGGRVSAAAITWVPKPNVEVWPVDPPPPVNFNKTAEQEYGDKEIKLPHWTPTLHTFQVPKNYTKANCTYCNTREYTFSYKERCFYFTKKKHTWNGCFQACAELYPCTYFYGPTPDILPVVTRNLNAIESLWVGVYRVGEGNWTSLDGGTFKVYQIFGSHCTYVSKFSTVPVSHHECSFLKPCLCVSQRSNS
BCLXL inh confirm – counter-screen for MCL1 inhibitors: confirmation of human Bcl-xL inhibitors; shares compounds with MCL1-BIM inh; GST-Bcl-xL / FITC-Bim BH3 peptide FP binding; inhibition, % at 10.9 µM; 1,700 tested, 54% active; AID 2166;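 active means inhibition above a cutoff equal to the mean inhibition of all tested compounds plus 3 SD, cut at about 30% in these data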;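 further: 0% = DMSO wells and 100% = unlabeled Bim BH3 control peptide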
MCL1 inh confirm – confirmation of human MCL1 and BIM-BH3 interaction inhibitors; 1,700 tested, 61% active; GST-MCL1 / FITC-Bim-BH3 fluorescence polarization; inhibition, % at 10.9 µM; shares compounds with MCL1-BIM inh;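 active means inhibition above the average of all tested compounds plus 3 SD, cut at about 40% in these data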;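 further: 0% = DMSO wells and 100% = unlabeled Bim-BH3 control peptide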
GLD-1 TGE cf – GLD-1 TGE RNA interaction inhibition, confirmation; inhibition, % at 5.96 µM; AID 2459; shares compounds with GLD-1 TGE inh; GLD-1/FL-TGE RNA fluorescence polarization, biochemical; 550 tested, 10% active;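 active means average inhibition across triplicates above the hit cutoff set in the primary screen, cut at about 32% in these data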;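 further: 0% = GLD-1 with RNA probe and DMSO and 100% = wells lacking GLD-1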
eLon confirm – confirmation of E. coli Lon protease inhibitors. purified E. coli Lon, fluorescence polarization. AID 602230. shares compounds with eLon inh. 1,400 tested, 31% active. inhibition, % at 7.94 µM; in the data active means inhibition above about 16%;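 further: 0% = enzyme with probe and DMSO and 100% = no enzyme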
Starred values were filed as active, the others as inactive.

How did CCN(CC)CCN1Cc2ccccc2C1=N do in these assays?
MCL1-BIM inh: 36; eLon inh: -3; GLD-1 TGE inh: 36*; Bcl-xL primary: 32*; MEX-5 binding: 2; EBV gp42 block: -9; GLD-1 TGE cf: -3

How did CCOC(=O)c1c(/N=C/C2C(=O)NC(=S)NC2=O)sc(C)c1C do in these assays?
MCL1-BIM inh: -14; GLD-1 TGE inh: -13; Bcl-xL primary: -4; MEX-5 binding: inconclusive; EBV gp42 block: -57

What do the screens show for `COc1ccc(OCC(=O)N2CCCC(N3CCN(c4ccccc4C)CC3)C2)cc1` (centres undefined)?
MCL1-BIM inh: -2; eLon inh: 134*; GLD-1 TGE inh: -3; Bcl-xL primary: 2; MEX-5 binding: 1; eLon confirm: -4

How did CCC(=NC(C)c1ccccc1)c1c(O)[nH]c(=O)[nH]c1=O (centres undefined) do in these assays?
MCL1-BIM inh: 2; eLon inh: 21*; GLD-1 TGE inh: 0; Bcl-xL primary: 0; MEX-5 binding: 0; EBV gp42 block: -11; eLon confirm: 6

Results for CN(C)[C@@H]1C(=O)C(C(N)=O)=C(O)[C@@]2(O)C(=O)C3=C(O)c4c(O)ccc(Cl)c4[C@@](C)(O)C3C[C@@H]12 (some centres undefined) ?
eLon inh: -19; EBV gp42 block: -6

Results for CCOP(=O)(C#Cc1ccccc1)C(O)c1ccc(Br)cc1 (centres undefined) ?
MCL1-BIM inh: 7; eLon inh: 1; GLD-1 TGE inh: 5; Bcl-xL primary: 3; MEX-5 binding: 1; EBV gp42 block: -1

Results for COC(=O)CCCCC1SCC(NC(=O)c2ccccc2)C1Cl (centres undefined) ?
MCL1-BIM inh: 46*; eLon inh: -1; GLD-1 TGE inh: 38*; Bcl-xL primary: 48*; MEX-5 binding: 3; EBV gp42 block: 53*; GLD-1 TGE cf: 19

How did Cc1cc2c(C(F)(F)F)cc(=O)oc2c2c1NCCC2 do in these assays?
MCL1-BIM inh: 146*; eLon inh: 65*; GLD-1 TGE inh: 112*; Bcl-xL primary: 112*; MEX-5 binding: -1; EBV gp42 block: -39; BCLXL inh confirm: 95*; MCL1 inh confirm: 94*; eLon confirm: 62*

Results for CCOC(=O)C1(c2ccccc2)CCN(CC(=O)Nc2cccc3ccccc23)CC1 ?
MCL1-BIM inh: 5; eLon inh: -11; GLD-1 TGE inh: 4; Bcl-xL primary: 4; MEX-5 binding: 0; EBV gp42 block: -6

Results for Nc1ccc2ccc3cccc[n+]3c2c1 ?
MCL1-BIM inh: active; eLon inh: active; GLD-1 TGE inh: 63*; Bcl-xL primary: active; MEX-5 binding: inconclusive; BCLXL inh confirm: active; MCL1 inh confirm: active; eLon confirm: active

Results for CC12CCC(=O)C=C1CC(O)C1C2CCC2(C)C1CCC2(C)O (centres undefined) ?
eLon inh: 4

How did CCOCN(C(=O)CCl)c1c(C)cccc1CC do in these assays?
MCL1-BIM inh: 2; eLon inh: 2; GLD-1 TGE inh: -3; Bcl-xL primary: 0; MEX-5 binding: 0

What do the screens show for `COc1cccc2c1C(=O)c1c(O)c3c(c(O)c1C2=O)CC(O)(C(C)=NO)CC3OC1CC(N)C(O)C(C)O1` (centres undefined)?
eLon inh: active; eLon confirm: active

What do the screens show for `C[C@H]1COc2cccc(N3CCN(C)CC3)c2S(=O)(=O)N1`?
eLon inh: -1

Results for COCCNC(=O)c1c(N)n(Cc2ccco2)c2nc3ccccc3nc12 ?
MCL1-BIM inh: 17; eLon inh: -18; GLD-1 TGE inh: 8; Bcl-xL primary: 13; MEX-5 binding: -1; EBV gp42 block: -4

How did CNC(=O)Oc1cccc(-c2cn3cc(OC(=O)NC)ccc3n2)c1 do in these assays?
MCL1-BIM inh: 20; eLon inh: 35*; GLD-1 TGE inh: 42*; Bcl-xL primary: 22; EBV gp42 block: 20; GLD-1 TGE cf: 13; eLon confirm: 4

Results for CCOc1cccc(=NC2CCCCC2)c2c(C)n(C)c(C)c12 ?
MCL1-BIM inh: 14; eLon inh: 90*; GLD-1 TGE inh: -9; Bcl-xL primary: 18; MEX-5 binding: -5; EBV gp42 block: -1; eLon confirm: 0

How did O=C1c2ccccc2-n2nnnc2C2c3ccccc3-n3nncc3CN12 (centres undefined) do in these assays?
eLon inh: 2

How did O=[N+]([O-])c1ccc(N2CCOCC2)c2c1no[n+]2[O-] do in these assays?
eLon inh: 29*; eLon confirm: 4

What do the screens show for `NC(=O)c1ccc(N)nc1`?
eLon inh: 8

Results for Oc1cc(Cl)c(Cl)c(Cl)c1Cl ?
eLon inh: 49*; eLon confirm: -12

Results for O=c1oc2ccccc2c(O)c1[C@H]1c2ccc(O)cc2Oc2c1c(=O)oc1ccccc21 ?
MCL1-BIM inh: 5; eLon inh: 18*; GLD-1 TGE inh: 3; Bcl-xL primary: 8; MEX-5 binding: -2; EBV gp42 block: -22; eLon confirm: 17*

How did N#Cc1ccc(/C=C/C(=O)O)cc1 do in these assays?
MCL1-BIM inh: 4; eLon inh: -1; GLD-1 TGE inh: 55*; Bcl-xL primary: 6; EBV gp42 block: -10; GLD-1 TGE cf: 0

Results for Cc1ccc(NC(=O)[C@@H](NC(=O)N2C[C@H]3C[C@@H](C2)c2cccc(=O)n2C3)C(C)C)cc1 ?
MCL1-BIM inh: -9; eLon inh: -5; GLD-1 TGE inh: 6; Bcl-xL primary: -5; MEX-5 binding: -1

What do the screens show for `COC(=O)C1=C(c2ccc3ccccc3c2)C[C@@H]2CC[C@H]1N2C(=O)NCCNC(C)=O`?
MCL1-BIM inh: 9; eLon inh: -7; GLD-1 TGE inh: -4; Bcl-xL primary: 11

What do the screens show for `COC(=O)C1=C(c2ccc(F)cc2F)C[C@@H]2CC[C@H]1N2C(=O)N1CCC(O)(c2ccc(Cl)cc2)CC1`?
MCL1-BIM inh: 8; eLon inh: -4; GLD-1 TGE inh: 9; Bcl-xL primary: 7

What do the screens show for `O=c1cc(C(F)(F)F)c2cc3c4c(c2o1)CCCN4CCC3`?
MCL1-BIM inh: active; eLon inh: active; GLD-1 TGE inh: active; Bcl-xL primary: active; MEX-5 binding: inconclusive; EBV gp42 block: 150*; BCLXL inh confirm: 179*; MCL1 inh confirm: active; eLon confirm: 167*

Screens from PubChem.
